From PubChem BioAssay (NCI)
Compounds without any hit were thinned out: in the full panel of roughly 83,000, 20% have a hit.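 Results are percent growth after 48 hours of single-concentration exposure. 100 means growth as in untreated cells, lower positive values show inhibition; negative values down to -100 show cell death.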 A number with no mark means an inactive call. The source made the active and inactive calls. The calls were made as follows: active = growth percent below 10; inactive = the rest.

Assays:
Experiment in all cases: NCI-60 one-dose screen, 48 h (100 = growth as untreated, 0 = no growth, -100 = all killed)
SR leukemia = settings: 10 µM unless noted
RPMI-8226 leukemia = settings: 10 µM
OVCAR-8 ovarian = settings: 10 µM unless noted
OVCAR-5 ovarian = settings: 10 µM unless noted
OVCAR-4 ovarian = settings: 10 µM unless noted
IGROV1 ovarian = settings: 10 µM unless noted
OVCAR-3 ovarian = settings: 10 µM unless noted
HS 578T breast = settings: 10 µM unless noted
NCI/ADR-RES ovarian = settings: 10 µM unless noted
BT-549 breast = settings: 10 µM unless noted
MDA-MB-435 melanoma = settings: 10 µM unless noted
SW-620 colon = settings: 10 µM unless noted
MCF7 breast = settings: 10 µM unless noted
HCT-116 colon = settings: 10 µM unless noted
HCC-2998 colon = settings: 10 µM unless noted
KM12 colon = settings: 10 µM unless noted
SK-OV-3 ovarian = settings: 10 µM
T-47D breast = settings: 10 µM

Row | SMILES | growth (SR leukemia) | growth (RPMI-8226 leukemia) | growth (OVCAR-8 ovarian) | growth (OVCAR-5 ovarian) | growth (OVCAR-4 ovarian) [%] | growth (IGROV1 ovarian) | growth (OVCAR-3 ovarian) | growth (HS 578T breast) | growth (NCI/ADR-RES ovarian) | growth (BT-549 breast) | growth (MDA-MB-435 melanoma) | growth (SW-620 colon) | growth (MCF7 breast) | growth (HCT-116 colon) | growth (HCC-2998 colon) | growth (KM12 colon) | growth (SK-OV-3 ovarian) | growth (T-47D breast)
1 | O=S(=O)(Nc1ccc(Cl)c(Cl)c1)c1ccc(-c2cnc(C3CC3)o2)cc1 | 43.7% | 24.6% | 33.3% | 34.2% | 46.4 | 27% | -17.8% (active) | -18.5% (active) | 5.86% (active) | 56.2% | -32.8% (active) | 12.8% | 17.9% | 26.1% | 38.2% | 20% |  | 
2 | O=C(NC1CC1)c1cc2n(n1)CC(c1ccccc1)N2 (stereo not given) | 104% | 112% | 105% | 95.9% | 104 | 100% | 112% | 83.8% | 104% | 99.7% | 99.4% | 95.4% | 85.9% | 102% | 101% | 102% |  | 
3 | COc1ccc(/C=C2\Oc3cc(C)c(Cl)cc3C2=O)cc1OC | 73.2% | 89.9% | 102% | 98.3% | 82.3 | 103% | 108% | 109% | 107% | 89.1% | 96.6% | 104% | 83.1% | 84.6% | 116% | 100% |  | 
4 | COc1cc(/C=N/NC(=O)c2cnn3c2NC(c2ccccc2)C3)cc(OC)c1OC (stereo not given) | 47.6% | 96.7% | 90.7% | 87.2% | 82.5 | 54.7% | 10.4% | 65.2% | 82.9% | 60.2% | -15.9% (active) | 32.8% | 34.9% | 35% | 91.2% | 30.6% |  | 
5 | O=C1/C(=C/c2ccc(F)cc2)CN(Cc2cn(CCNc3ccnc4cc(Cl)ccc34)nn2)C/C1=C\c1ccc(F)cc1 | -23.7% (active) | -31% (active) | -5.64% (active) | -57.6% (active) |  | 0.407% (active) | -39.7% (active) | 18.2% | 4.23% (active) | -91.1% (active) | -86.5% (active) | -70.5% (active) | -79.6% (active) | -84.5% (active) | -92.1% (active) | -71.4% (active) | -27.1% (active) | -31.2% (active)
6 | Cc1nc2cc(Nc3nc(NCCO)nc(Nc4ccc(F)cc4)n3)ccc2n1Cc1ccccc1 | 14.9% | 14.2% | 80% | 114% |  | 88.9% | 90.2% | 107% | 97.7% | 101% | 91.6% | 109% | 91.3% | 76.5% | 106% | 80.3% | 105% | 65.3%
7 | CCC(C)Oc1cc(/C=N/NC(=O)c2cnn3c2NC(c2ccccc2)C3)ccc1OC (stereo not given) | 25.8% | 45.7% | 47.2% | 61.3% | 48.3 | 48.1% | 2.52% (active) | -15.1% (active) |  | 40.7% | 0.38% (active) | 27.3% | 18.5% | 22% | 72.3% | 20.2% |  | 
8 | CCN(CC)c1ccc2c(c1)OS(=O)(=O)N=C2 | 93.3% | 104% | 107% | 99.9% | 97.9 | 97.5% | 114% | 110% | 95.6% | 95.7% | 101% | 103% | 94.7% | 99.5% | 114% | 113% |  | 
9 | O=c1[nH]c(=S)c2c(n1CCCO)CCC2 | 97% | 101% | 102% | 99.4% | 102 | 103% | 110% | 99.8% | 103% | 107% | 97% | 103% | 96.5% | 99.1% | 108% | 105% |  | 
10 | COc1ccc(C2=NOC(CC(=O)N(CCO)CCO)C2)cc1OC1CCCC1 (stereo not given) | 106% | 106% | 102% | 98.5% | 102 | 106% | 114% | 99.2% | 101% | 95.5% | 104% | 97.7% | 95.2% | 79.6% | 103% | 103% |  | 
11 | CCCCC(O)Cn1ncc(C(=O)OCC)c1NC(=O)NCc1ccccc1C(F)(F)F (stereo not given) | 87.9% | 88.6% | 98.7% | 105% | 85 | 99% | 108% | 106% | 98.7% | 92% | 99.5% | 104% | 94.1% | 89.6% | 108% | 101% |  | 
12 | CCCCC/C=C\C/C=C/CCCCCCCCNC(=O)Nc1ccc([N+](=O)[O-])cc1 | 34.9% | 12.8% | 52.9% | 113% | 93 | 46.3% | 21.3% | 88.2% | 21.5% | 109% | 68.3% | 31.6% | 103% | 40% | 95.3% | 23.9% |  | 
13 | CCOC(=O)c1cnn(CC(O)c2ccc(F)cc2)c1NC(=O)Nc1ccccc1F (stereo not given) | 105% | 82.9% | 104% | 101% | 81.7 | 101% | 107% | 97.3% | 101% | 80.1% | 102% | 101% | 93.1% | 89.4% | 115% | 94.3% |  | 
14 | CC1=C(C/C=C(\C)CCC[C@H](C)CCC[C@H](C)CCCC(C)C)C(=O)c2ccccc2C1=O | 94.9% | 106% | 100% | 105% |  | 111% | 119% | 105% | 111% | 96.7% | 108% | 104% | 108% | 98.8% | 108% | 105% | 103% | 110%
15 | COc1cc(/C=N/NC(=O)c2cnn3c2NC(c2ccccc2)C3)ccc1OC1CCCC1 (stereo not given) | 35.2% | 17.9% | 49.1% | 59.7% | 44.6 | 42.6% | -32.9% (active) | -18% (active) | 14% | 16.8% | 0.812% (active) | 18.3% | 16.8% | 18.9% | 63.8% |  |  | 
16 | CCCCCCCC/C=C\CCCCCCCCOc1cccc(CC(=O)NCC[N+]2(C)CCCC2)c1 | 43.1% | 77.3% | 85.5% | 53.8% | 77.1 | -15.7% (active) | 96.2% | 77.5% | 108% | 115% | 85.7% | 77.9% | 73.4% | 76.2% | 75.9% | 69.2% |  | 
17 | Cc1ccc(NS(=O)(=O)c2ccc(-c3cnc(C4CC4)o3)cc2)cc1 | 33.8% | 37.6% | 49.3% | 48.8% | 59 | 39.8% | -2% (active) | -2.93% (active) | 8.09% (active) | 40.4% | -3.14% (active) | 12.4% | 15.6% | 11.8% | 69.2% | 20.5% |  | 
18 | COc1ccc(/C=N\N2CCOCC2)cc1OC1CCCC1 | 101% | 103% | 104% | 103% | 97.6 | 107% | 114% | 90.7% | 106% | 83.8% | 106% | 100% | 93.2% | 87.9% | 112% | 106% |  | 
19 | CCCCCCCC/C=C\CCCCCCCCOc1cccc(CC(=O)NCC[N+]2(C)CCCCC2)c1 | 34.7% | 67.1% | 74.3% | 39.6% | 66.3 | -37% (active) | 89.9% | 73.9% | 102% | 95.3% | 82.1% | 59.7% | 75.7% | 71.5% | 67.9% | 43.6% |  | 
